Consider 40 sequences from the supplement of paper PMC6555819.

One assay concerns RARg:RXRa (NR concentration 270 nM, RXRa partner concentration 90 nM). The experiment in a line: PBM binding z-score (relative to random genomic background probes); higher = stronger binding; sequences stand for … in GC…GCGATTGACAGCGTAGAATGAAGG
In a few lines:
(§1)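 On custom Agilent 4×180K arrays, double-stranded probes with 34-nt variable regions carried direct-repeat seeds, single-nucleotide variants, half-site ablations or random human genomic background. Ligand-free nuclear receptor dimers were applied for 1 h, and binding was read with antibodies against each partner (one per run). Binding z-scores come from regression-normalized fluorescence, with the random background probes as reference.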
As for ATCGAAAGGTCGAGGTGAGTATTGAGAAAGGGAA, the PBM binding z-score amounted to 4.2.

Take GCGACTGGGGCATCAGCAGGTTACAATAACTTAA: the PBM binding z-score is 0.817.

In the case of ATCGAAAGGTCGTGCGGTGAGTATACAGAAAGGC, the PBM binding z-score turned out to be 4.48.

In the case of ATATGTAGATTAGCTGGGGTCATTCAGACTAGGC, the PBM binding z-score worked out at 3.43.

On to ACTGTTAGTTGAGACGAGGGCAACCGATAGGTTG, for which the PBM binding z-score amounted to 0.764.

TAGCCTAGGTCATGCGGGCTAGTATAGTGTCGGC had a PBM binding z-score of 3.77.

Consider ATCACTAGGTAAAGTTCAGTGAAAGATCGATAGA, for which the PBM binding z-score stood at 2.32.

As to TCATATAGGTAAAAGGTGTAAGTCGGTGTGGTAA, the PBM binding z-score amounted to 0.32.

For the sequence CCGAATGGGGCAAGGTTACCATAACGCACAGCCA, the PBM binding z-score came out at 1.05.

Sequence ATCTCTAGGTAACAAGTTCACTGAAAGAGAGGAC gave a PBM binding z-score of 2.27.

For GCGACTCGGGCAAAGCAGGTTACCATAAGGTTGG, the PBM binding z-score amounted to 0.453.

In the case of ATCGAAAGGTCGAGATGAGTATAGAGAAAGGGAA, the PBM binding z-score was 3.79.

ATATGTAGGTTAAGGGTCATTCGGGTTGGTTCGC returned a PBM binding z-score of 4.87.

As to AGAATGAGGTTATACGTAGATCAGGTAAGAAAGT, the PBM binding z-score stood at 1.68.

For GCTTACGGGTCAAGGGTTATAGCATGAATAGAAT, the PBM binding z-score was found to be 5.54.

On to AATCCAGGGTCACTAGGCCAGAGTAGGTACGAAT, for which the PBM binding z-score was 5.39.

In the case of ATCTCTAGGTCAAGTTCAGTGAAAGATCGATAGA, the PBM binding z-score turned out to be 4.93.

As to GCTTGTAGATCAAGGTCAAGAAAGACTAAGCTAA, the PBM binding z-score is 3.61.

The next assay concerns RARg homodimer (NR concentration 270 nM). The description is as above. The method, boiled down:
as §1
On to AGTCAAAGTTCACTAGGTAACGTTAGATTCAGCT, for which the PBM binding z-score turned out to be 5.57.

ACTAGCAGGCCTAGGGTCACTCAAGATTAGTCCG registered a PBM binding z-score of 2.35.

Consider TCTGCTAGGTCAACGATGGTCAGCTCATCTGCTA, for which the PBM binding z-score amounted to 4.62.

On to ATCTCTAGGTAACCAAGTTTAGTGAATGCCGAAC, for which the PBM binding z-score is 0.348.

CCTACTGGGCAATCAGGTCATTGATATCAACGTT showed a PBM binding z-score of 1.51.

On to CGAACTAGGTCATTGACAGGTCAGTGAATAGTAA, for which the PBM binding z-score worked out at 5.57.

On to TCTTGTAGATCAATCAGGTTAAGAAAGCCTGAGT, for which the PBM binding z-score is -0.074.

On to CGAACTAGGCCATCCAGGACAGTGAATACATTGA, for which the PBM binding z-score is 0.851.

The sequence CATACAGGGTCAGCTAGGCCAGAGTGGGGACGGC gave a PBM binding z-score of 4.75.

CCTAGTTGATCAGGAGGTCACACACCGGATATGA displayed a PBM binding z-score of 3.78.

Sequence AGAACGAGGGCAATGAGATGATAGCACGGGTGGC had a PBM binding z-score of 1.72.

Take AGAATGAGGTTATTCAGATCAGGGAATTGCGGTC: the PBM binding z-score stood at 1.13.

The sequence ATCTCTAGGTAAAGTTCCGTGAAAGATCGATAGA came in with a PBM binding z-score of 0.381.

Take CTCGAAAGGTCGTGCTCAGGTGAGCATACCAAAC: the PBM binding z-score was 4.45.

Consider CGTACTAGGTCATCCAGGACAGTGAATACATTGA, for which the PBM binding z-score is 4.47.

Sequence CAGCCTAGGTCAGGGCCAGGATAGGAGGAACGTT had a PBM binding z-score of 3.91.

On to GATACAGGGTCAGCTAGAGGCCTGAGTATGGAAA, for which the PBM binding z-score amounted to 4.64.

In turn, CCGATTAGGTTATGGGGCATTCAGGCAACGGTGA gave a PBM binding z-score of 0.783.

In turn, ATCACTAGGTAACAAGTTCAGTGAAAGAGAGGAC came in with a PBM binding z-score of 1.49.

In the case of ATCTCTAGCTAAAGTTCAGTGAAAGATCGATAGA, the PBM binding z-score worked out at 2.45.

Sequence AGAATGTGGTTACCAAAGATCAGGGAAACGCTTG yielded a PBM binding z-score of 0.17.

The sequence GCTAGCAGGCCATTTGGATCACTCAATGACGGGC had a PBM binding z-score of -0.00293.

The sequence ATCGAAAGGTCGAGGTGAGTATTGAGAAAGGGAA registered a PBM binding z-score of 3.88.

Take GCGACTGGGGCATCAGCAGGTTACAATAACTTAA: the PBM binding z-score was 0.522.

The sequence ATCGAAAGGTCGTGCGGTGAGTATACAGAAAGGC returned a PBM binding z-score of 4.28.

In the case of ATATGTAGATTAGCTGGGGTCATTCAGACTAGGC, the PBM binding z-score was 2.17.

Sequence ACTGTTAGTTGAGACGAGGGCAACCGATAGGTTG came in with a PBM binding z-score of 1.13.

As to TAGCCTAGGTCATGCGGGCTAGTATAGTGTCGGC, the PBM binding z-score stood at 3.75.

The sequence ATCACTAGGTAAAGTTCAGTGAAAGATCGATAGA showed a PBM binding z-score of 2.39.

As for TCATATAGGTAAAAGGTGTAAGTCGGTGTGGTAA, the PBM binding z-score was 0.0311.

For the sequence CCGAATGGGGCAAGGTTACCATAACGCACAGCCA, the PBM binding z-score is 1.37.

ATCTCTAGGTAACAAGTTCACTGAAAGAGAGGAC gave a PBM binding z-score of 2.04.

GCGACTCGGGCAAAGCAGGTTACCATAAGGTTGG yielded a PBM binding z-score of 0.464.

With ATCGAAAGGTCGAGATGAGTATAGAGAAAGGGAA, the PBM binding z-score came out at 3.54.

Take ATATGTAGGTTAAGGGTCATTCGGGTTGGTTCGC: the PBM binding z-score turned out to be 3.3.

In turn, AGAATGAGGTTATACGTAGATCAGGTAAGAAAGT gave a PBM binding z-score of 1.19.

Regarding GCTTACGGGTCAAGGGTTATAGCATGAATAGAAT, the PBM binding z-score was found to be 4.39.

The sequence AATCCAGGGTCACTAGGCCAGAGTAGGTACGAAT had a PBM binding z-score of 4.98.

Regarding ATCTCTAGGTCAAGTTCAGTGAAAGATCGATAGA, the PBM binding z-score came to 5.92.

GCTTGTAGATCAAGGTCAAGAAAGACTAAGCTAA came in with a PBM binding z-score of 3.42.

For another assay, the system named is RXRa DBDmut IVT, anti-RXR (DBD mutation: RXRa K156A/R161A, NR concentration 90 nM). The assay is described as above. In a few lines: as §1
For the sequence AGTCAAAGTTCACTAGGTAACGTTAGATTCAGCT, the PBM binding z-score is 4.15.

Sequence ACTAGCAGGCCTAGGGTCACTCAAGATTAGTCCG came in with a PBM binding z-score of 0.221.

TCTGCTAGGTCAACGATGGTCAGCTCATCTGCTA returned a PBM binding z-score of 1.05.

For the sequence ATCTCTAGGTAACCAAGTTTAGTGAATGCCGAAC, the PBM binding z-score came out at 0.384.

For CCTACTGGGCAATCAGGTCATTGATATCAACGTT, the PBM binding z-score is 0.0815.

As to CGAACTAGGTCATTGACAGGTCAGTGAATAGTAA, the PBM binding z-score turned out to be 2.35.

In turn, TCTTGTAGATCAATCAGGTTAAGAAAGCCTGAGT came in with a PBM binding z-score of 0.724.

Regarding CGAACTAGGCCATCCAGGACAGTGAATACATTGA, the PBM binding z-score amounted to 0.537.

As to CATACAGGGTCAGCTAGGCCAGAGTGGGGACGGC, the PBM binding z-score amounted to 1.4.

In the case of CCTAGTTGATCAGGAGGTCACACACCGGATATGA, the PBM binding z-score came to 1.4.

In turn, AGAACGAGGGCAATGAGATGATAGCACGGGTGGC had a PBM binding z-score of 1.59.

AGAATGAGGTTATTCAGATCAGGGAATTGCGGTC yielded a PBM binding z-score of 2.35.

As for ATCTCTAGGTAAAGTTCCGTGAAAGATCGATAGA, the PBM binding z-score is 0.35.

In turn, CTCGAAAGGTCGTGCTCAGGTGAGCATACCAAAC yielded a PBM binding z-score of 2.21.

CGTACTAGGTCATCCAGGACAGTGAATACATTGA registered a PBM binding z-score of 2.15.

CAGCCTAGGTCAGGGCCAGGATAGGAGGAACGTT displayed a PBM binding z-score of -0.715.

As to GATACAGGGTCAGCTAGAGGCCTGAGTATGGAAA, the PBM binding z-score amounted to 1.14.

In the case of CCGATTAGGTTATGGGGCATTCAGGCAACGGTGA, the PBM binding z-score worked out at 0.4.

With ATCACTAGGTAACAAGTTCAGTGAAAGAGAGGAC, the PBM binding z-score amounted to 1.12.

Regarding ATCTCTAGCTAAAGTTCAGTGAAAGATCGATAGA, the PBM binding z-score is 0.982.

As to AGAATGTGGTTACCAAAGATCAGGGAAACGCTTG, the PBM binding z-score was -0.485.

GCTAGCAGGCCATTTGGATCACTCAATGACGGGC registered a PBM binding z-score of 0.0121.

ATCGAAAGGTCGAGGTGAGTATTGAGAAAGGGAA returned a PBM binding z-score of 0.619.

The sequence GCGACTGGGGCATCAGCAGGTTACAATAACTTAA had a PBM binding z-score of -0.00722.

ATCGAAAGGTCGTGCGGTGAGTATACAGAAAGGC showed a PBM binding z-score of 1.56.

ATATGTAGATTAGCTGGGGTCATTCAGACTAGGC had a PBM binding z-score of 1.87.

As to ACTGTTAGTTGAGACGAGGGCAACCGATAGGTTG, the PBM binding z-score is 0.337.

As for TAGCCTAGGTCATGCGGGCTAGTATAGTGTCGGC, the PBM binding z-score stood at 0.197.

In the case of ATCACTAGGTAAAGTTCAGTGAAAGATCGATAGA, the PBM binding z-score came to 1.44.

In turn, TCATATAGGTAAAAGGTGTAAGTCGGTGTGGTAA yielded a PBM binding z-score of 1.55.

In turn, CCGAATGGGGCAAGGTTACCATAACGCACAGCCA showed a PBM binding z-score of 0.000118.

On to ATCTCTAGGTAACAAGTTCACTGAAAGAGAGGAC, for which the PBM binding z-score is 1.69.

The sequence GCGACTCGGGCAAAGCAGGTTACCATAAGGTTGG displayed a PBM binding z-score of -0.723.

ATCGAAAGGTCGAGATGAGTATAGAGAAAGGGAA returned a PBM binding z-score of 0.857.

In turn, ATATGTAGGTTAAGGGTCATTCGGGTTGGTTCGC showed a PBM binding z-score of 2.32.

For AGAATGAGGTTATACGTAGATCAGGTAAGAAAGT, the PBM binding z-score amounted to 1.81.

Turning to GCTTACGGGTCAAGGGTTATAGCATGAATAGAAT, the PBM binding z-score was 1.86.

Regarding AATCCAGGGTCACTAGGCCAGAGTAGGTACGAAT, the PBM binding z-score came out at 2.49.

Regarding ATCTCTAGGTCAAGTTCAGTGAAAGATCGATAGA, the PBM binding z-score was found to be 2.98.

GCTTGTAGATCAAGGTCAAGAAAGACTAAGCTAA came in with a PBM binding z-score of 1.03.
